About 83,000 compounds went through this panel and 20% of them were active in at least one assay; those are over-represented in the sample as a whole.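 Interpretation: 100, growth as untreated; towards 0, rising growth inhibition; 0, no net growth; 0 to -100, cell death. Compounds scoring below 10 were considered active.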 Calls of active or inactive are those of the source.
Experiments:
Experiment in all cases: NCI-60 one-dose screen, 48 h (100 = growth as untreated, 0 = no growth, -100 = all killed)
Conditions in all cases: 10 µM
T-47D breast = system: T-47D breast
BT-549 breast = system: BT-549 breast
MDA-MB-435 melanoma = system: MDA-MB-435 melanoma
SW-620 colon = system: SW-620 colon
MCF7 breast = system: MCF7 breast
HCT-116 colon = system: HCT-116 colon
HCC-2998 colon = system: HCC-2998 colon
KM12 colon = system: KM12 colon
MDA-MB-468 breast = system: MDA-MB-468 breast

Measured: growth

O=C(Cc1ccc2c(c1)CN(C1CCC(=O)NC1=O)C2=O)NCc1cccc2ccccc12 (stereo unspecified)
active: T-47D breast -4.86% | BT-549 breast -52.8% | MDA-MB-435 melanoma -15.1% | SW-620 colon 5.07% | MCF7 breast 1.22% | HCT-116 colon 9.59% | HCC-2998 colon -48.6% | KM12 colon -7.26% | MDA-MB-468 breast -69.2%

CC(C)(C)Nc1nc2cc(Cl)c(Cl)cc2nc1S(C)(=O)=O
active: BT-549 breast -29.7% | SW-620 colon -74.5% | MDA-MB-468 breast -28.5%
inactive: T-47D breast 31.3% | MDA-MB-435 melanoma 44.6% | MCF7 breast 58.8% | HCT-116 colon 13.1% | HCC-2998 colon 42.2% | KM12 colon 81.3%

O=c1c2ccccc2nc(COc2ccccc2)n1/N=C/c1ccc(N2CCCC2)cc1
inactive: T-47D breast 57.7% | BT-549 breast 84.8% | MDA-MB-435 melanoma 99.5% | SW-620 colon 109% | MCF7 breast 87.6% | HCT-116 colon 79.5% | HCC-2998 colon 106% | KM12 colon 96.7% | MDA-MB-468 breast 137%

CN1C(=O)/C(=C/c2nccs2)SC1=S
inactive: T-47D breast 45.9% | BT-549 breast 90.2% | MDA-MB-435 melanoma 83.9% | SW-620 colon 92.5% | MCF7 breast 38.2% | HCT-116 colon 85.2% | HCC-2998 colon 113% | KM12 colon 90.2% | MDA-MB-468 breast 65.3%

COc1nccnc1NS(=O)(=O)c1ccc(NC2=C(Cl)C(=O)c3nc(C)ccc3C2=O)cc1
inactive: T-47D breast 101% | BT-549 breast 101% | MDA-MB-435 melanoma 103% | SW-620 colon 115% | MCF7 breast 108% | HCT-116 colon 92% | HCC-2998 colon 103% | KM12 colon 111%
active: MDA-MB-468 breast 9.69%

Cc1cccc2cc(-c3cc(-c4ccccc4)nc(=O)[nH]3)c(Cl)nc12
inactive: T-47D breast 76.7% | BT-549 breast 84.4% | MDA-MB-435 melanoma 99.8% | SW-620 colon 87.7% | MCF7 breast 29.3% | HCT-116 colon 63.4% | HCC-2998 colon 102% | KM12 colon 73.5% | MDA-MB-468 breast 83.6%

CC(=C(c1ccc(OCCN2CCCCCC2)cc1)c1ccc(OCCN2CCCCCC2)cc1)c1ccc(Cl)cc1
active: T-47D breast -58.8% | BT-549 breast -65.5% | MDA-MB-435 melanoma -100% | SW-620 colon -61.1% | MCF7 breast -79.6% | HCT-116 colon -61.9% | HCC-2998 colon -97.8% | KM12 colon -73% | MDA-MB-468 breast -91.6%

CC1=C2C(=C[C@@](C)(CO)[C@@H]2O)/C(=N\N)[C@](C)(O)C12CC2
inactive: HCT-116 colon 19.1%
active: T-47D breast -11.8% | BT-549 breast -71.7% | MDA-MB-435 melanoma -63.8% | SW-620 colon -9.56% | MCF7 breast -6.87% | HCC-2998 colon -76.6% | KM12 colon 7.94% | MDA-MB-468 breast -90.8%

O=C(Cn1cc(CSc2nnc3oc4ccccc4n23)nn1)Nc1ccc(Br)cc1
inactive: T-47D breast 70.5% | BT-549 breast 92.1% | MDA-MB-435 melanoma 98.1% | SW-620 colon 108% | MCF7 breast 65.3% | HCT-116 colon 82% | HCC-2998 colon 96.4% | KM12 colon 85.7% | MDA-MB-468 breast 80.1%

COc1cccc2nc(Nc3ccc(F)c(NC(=O)c4ccc(CN5CCN(C)CC5)c(C(F)(F)F)c4)c3)ccc12
active: MDA-MB-435 melanoma -69.3% | SW-620 colon -63% | MCF7 breast -61.3% | HCT-116 colon 1.84% | HCC-2998 colon -94.5% | KM12 colon -22.2% | MDA-MB-468 breast -48.9%
inactive: T-47D breast 22% | BT-549 breast 82.6%

COc1ccc(C(C)=C(c2ccc(OCCCN(C)C)cc2)c2ccc(OCCCN(C)C)cc2)cc1
active: T-47D breast -76.2% | BT-549 breast -78.4% | MDA-MB-435 melanoma -99.9% | SW-620 colon -59.4% | MCF7 breast -69.5% | HCT-116 colon -72.1% | HCC-2998 colon -91.6% | KM12 colon -85.5% | MDA-MB-468 breast -88%

O=C1Nc2cc(Cl)ccc2/C1=C/c1cccc(OCc2ccccc2)c1
active: BT-549 breast -21.8% | SW-620 colon 8.71% | MCF7 breast 2.6% | HCT-116 colon 3.32% | HCC-2998 colon -39% | KM12 colon 4.45%
inactive: T-47D breast 14.7% | MDA-MB-435 melanoma 10.5% | MDA-MB-468 breast 11.9%

COc1cccc(/C=C2\N=C(C)N(CCc3ccc(S(N)(=O)=O)cc3)C2=O)c1
inactive: T-47D breast 97.3% | BT-549 breast 100% | MDA-MB-435 melanoma 114% | SW-620 colon 105% | MCF7 breast 95.2% | HCC-2998 colon 117% | KM12 colon 104% | MDA-MB-468 breast 113%

COC1CC(Cn2cc(COc3ccc4ccc(=O)oc4c3)nn2)C(OCc2ccccc2)C(OCc2ccccc2)C1OCc1ccccc1 (stereo unspecified)
inactive: T-47D breast 103% | BT-549 breast 122% | MDA-MB-435 melanoma 103% | SW-620 colon 97.1% | MCF7 breast 84.8% | HCT-116 colon 76.6% | KM12 colon 109% | MDA-MB-468 breast 93.4%

Cc1ccc(/C=C/C(=O)c2ccc(NC(=O)CSc3nnc(-c4c[nH]c5ccccc45)n3-c3ccccc3)cc2)cc1
active: MCF7 breast 8.55% | HCT-116 colon -40.2%
inactive: T-47D breast 54.2% | BT-549 breast 95.7% | MDA-MB-435 melanoma 72.8% | SW-620 colon 90.1% | KM12 colon 78.7% | MDA-MB-468 breast 85.7%

O=C(CSc1nnc(-c2c[nH]c3ccccc23)n1-c1ccccc1)c1ccc(Cl)cc1
inactive: T-47D breast 54.6% | BT-549 breast 69.8% | MDA-MB-435 melanoma 79.2% | SW-620 colon 70.3% | MCF7 breast 38.4% | HCT-116 colon 45.7% | KM12 colon 78.7% | MDA-MB-468 breast 46.4%

Cc1ccc(S(=O)(=O)c2nc(-c3ccccc3)oc2S(=O)(=O)CC(=O)N2CCCC2)cc1
inactive: KM12 colon 40.8%
active: T-47D breast -70.4% | BT-549 breast -24.4% | MDA-MB-435 melanoma -99.3% | SW-620 colon -68.1% | MCF7 breast -40.7% | HCT-116 colon 0.73% | MDA-MB-468 breast -91.8%

O=C1Nc2ccc(F)cc2/C1=C/c1cccc(OCc2ccccn2)c1
inactive: T-47D breast 45% | BT-549 breast 24.1% | KM12 colon 15.4%
active: MDA-MB-435 melanoma -9.87% | SW-620 colon -0.341% | MCF7 breast 3.16% | HCT-116 colon 1.75% | MDA-MB-468 breast -5.96%

Source: PubChem BioAssay (NCI)
